Assay results: PubChem BioAssay AID1053124 (Broad Institute, 2014)
Entries with a potency or affinity are not part of this list. Active and inactive are the calls of the source.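 The calls were made as follows: active = cell killing whose fitted half-effect concentration is at most twice the top valid dose tested; inconclusive = flat curve with 30 to 70% killing, or a poor fit; inactive = effect in the rising direction, plus the rest.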

assay: viability loss in A549 lung cells – cell-based, ATP luminescence, cherry-pick, set 2, cytotoxicity control, dose response (AID 1053124); details: ATP luminescence (CellTiter-Glo), 72 h; series mostly up to 26 µM; activity change, negative = cytotoxicity: at the top concentration;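 also: 0% = neutral control wells and -100% = mitoxantrone 10 µM positive control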

Compound	activity change, negative = cytotoxicity
Cc1cccn2c(=O)c3cc(C(=O)NCC4CCCO4)c(=N)n(CC4CCCO4)c3nc12 (configuration not stated)	3.13% (inactive)
COc1ccc(Cn2nnnc2C(CC(C)C)N2CCC(C(N)=O)CC2)cc1 (configuration not stated)	-7.61% (inactive)
Cc1cccn2c(=O)c3cc(C#N)c(=NC(=O)c4cccs4)n(CC(C)C)c3nc12	-0.676% (inactive)
CC(=O)N=c1c(C#N)cc2c(=O)n3ccccc3nc2n1CCCOC(C)C	-4.8% (inactive)
COc1ccc(C(=O)c2sc3nc(-c4ccc(OC)cc4)ccc3c2N)cc1	-7.45% (inactive)
Cn1nc(-c2ccc(Cl)cc2)c2cc(C(=O)N3CCN(c4ccccc4)CC3)sc21	-7.43% (inactive)
CCOc1ccc(C(=O)c2cc3ccc(O)cc3oc2=O)cc1	-0.025% (inactive)
CC1CC(C)CN(CCCNC(=O)CCC(=O)N2CC(C)Oc3ccccc32)C1 (configuration not stated)	-7.74% (inactive)
O=C1CCc2cc(S(=O)(=O)NC(Cc3ccccc3)C(=O)NCCC3=CCCCC3)ccc2N1 (configuration not stated)	8.84% (inactive)
COCCCn1c(=N)c(C(=O)NC2CCCCC2)cc2c(=O)n3ccccc3nc21	-12% (inactive)
Cc1ccc(-n2nnnc2CNC(=O)C(=O)c2c[nH]c3ccccc23)cc1C	0.963% (inactive)
Cc1cc(=O)oc2cc(OC(=O)c3cncc(Br)c3)ccc12	-8.82% (inactive)
CC(=O)c1cc2c(ccc3ccccc32)oc1=O	-2.08% (inactive)
COc1ccc(CCN=C(N)NS(=O)(=O)c2ccc(F)cc2)cc1	-7.67% (inactive)
Cc1cc(-n2c(=O)c(C#N)cc3c(=O)n4cccc(C)c4nc32)no1	-6.24% (inactive)
COc1cc(C(=O)OCC(C)=O)cc(NC(=O)c2ccco2)c1OC	-0.686% (inactive)
CCOCCCNc1c(CC)c(C)c(C#N)c2nc3ccccc3n12	-3.14% (inactive)
